Molecules are shown by their SMILES. Records with an inconclusive call do not appear. Unmarked numbers belong to inactive results. The source made the active and inactive calls. Calls follow the shape of the dose curve; as a rule, active = well fitted activation curve with a large enough effect in the repeat runs; inconclusive = weak or mixed curves; inactive = flat fitted curve, though single readings scatter.
% is scaled to controls: 0 for no effect and ±100 for the full control effect; potency is read from the fitted curve at half-maximal effect.

This experiment is described as follows: A CellTox Green Cytotoxicity Assay to monitor cytotoxicity in HEK293 cells - 16 hour (AID 1224888). Also: nearly all actives have a fitted effect of over 35% in size. The conditions noted are these: CellTox Green fluorescence; series mostly up to 76.8 µM; activity change: at the top concentration. An excerpt:
National Center for Advancing Translational Sciences [NCATS]
NIH Chemical Genomics Center [NCGC]
U.S. Environmental Protection Agency [EPA]
National Institutes of Environmental Health Sciences [NIEHS]
National Toxicology Program [NTP]
Cell-based models are critical for drug discovery. Determining the natural cytotoxic effects resulting from test compounds is an essential research activity. A CellTox Green Cytotoxicity Assay to monitor cytotoxicity in real time of continues cell culture during 40 hours of the compound treatment was used to screen Tox21 10K library compounds in Hek293 cells. CellTox Green Cytotoxicity Assay is a nonlytic, homogeneous, biofluorescent method to measure cytotoxicity in cell culture after experimental manipulation. The assay system uses a proprietary asymmetric cyanine dye that is excluded from viable cells but preferentially stains the dead cell's DNA. […] Viable cells produce no appreciable increases in fluorescence. Therefore, the fluorescence signal produced by the binding interaction with dead cell DNA is proportional to cytotoxicity.
The mixture of Hek293 cell suspension and reagents were dispensed at 600cells/6 ul/well in 1536-well tissue culture treated black solid bottom plates using a Multidrop dispenser. After the assay plates were incubated at a 37 C/5% CO2 incubator for 5 hours, 23 nL of compounds dissolved in DMSO, positive and negative controls was transferred to the assay plate by a pintool work station. The plates were incubated at 37 C for 40 hours. The fluorescence intensity were measured at 0h, 8h, 16h, 24h, 32h and 40h time points using ViewLux plate reader during compound treatment.
As to `OCCC(O)CO` (stereo not given), the “activity change” value is -1.91%.

`C=C/C=C/C=C/CCCCC`: the activity change is -0.0444% [at 15.8 µM, stronger effect = higher value].

On to `CC(=O)c1ccccc1N`, for which the “activity change” value was -18.6%.

Regarding `CCc1cccc(CC)c1NC(=O)C(=O)O`, the “activity change” value was 17.5%.

Consider `COC(=O)CC#N`, for which the “activity change” value was 8.48%.

`COc1nccnc1CC(C)C`: the “activity change” value is 13.7%.

As for `CSc1c(Cl)c(Cl)c(Cl)c(Cl)c1Cl`, the “activity change” value was 19.6%.

As for `CCCCCCCOC(=O)c1ccc(O)cc1`, the Potency entry is “inactive”.

As to `O=S(=O)(O)c1cc(S(=O)(=O)O)c2ccc3c(S(=O)(=O)O)cc(S(=O)(=O)O)c4ccc1c2c43`, the activity change was -3.56% [at 15.8 µM, stronger effect = higher value].

On to `CC[N+](CC)(CC)Cc1ccccc1`, for which the “activity change” value was -0.681%.

For the compound `C[Si](C)(C)Cl`, the “activity change” value is -11.4%.

In the case of `Clc1nc2ccccc2s1`, the “activity change” value is 0.358%.

As to `CC(C)CCOCCC(C)C`, the “activity change” value was -12%.

For the compound `CCC(C)C(=O)OC` (stereo not given), the “activity change” value was -8.44%.

Take `CNC(=O)c1cc(Oc2ccc(NC(=O)Nc3ccc(Cl)c(C(F)(F)F)c3)cc2)ccn1`: the “activity change” value was 9.93% [at 35.3 µM, stronger effect = higher value].

`C=C(C)CCCC`: the “activity change” value is 7.78%.

With `CCCCCCCOC(=O)c1ccccc1C(=O)OCCCCCCC`, the “activity change” value was -1.36%.

As for `CCCCCCCCCCCCCC[n+]1ccccc1`, the Potency was 54.9 µM (active).

In the case of `CCOCOCC`, the “activity change” value was -5.09%.

As for `CCc1cccc(C)c1`, the “activity change” value is -0.368%.

With `CCC(C)c1ccccc1` (stereo not given), the “activity change” value was -1.66%.

For `CN(C)c1ccc(N=Nc2ccccc2C(=O)O)cc1`, the “activity change” value was -20.6%.

Take `O=C=NCc1cccc(CN=C=O)c1`: the activity change is -10.6% [at 15.8 µM, stronger effect = higher value].

As for `O=C(Oc1ccccc1)c1cccc(C(=O)Oc2ccccc2)c1`, the “activity change” value is 0.987%.

As for `COc1ccc(-n2nc(CCC(=O)N(C)O)cc2-c2ccc(Cl)cc2)cc1`, the “activity change” value is -8.45% [at 35.3 µM, stronger effect = higher value].

For the compound `COc1ccccc1OCCNCC(O)COc1cccc2[nH]c3ccccc3c12` (stereo not given), the “activity change” value was 4.76% [at 35.3 µM, stronger effect = higher value].

In the case of `Cn1cnc2ncnc(N)c21`, the “activity change” value was -3.95% [at 35.3 µM, stronger effect = higher value].

As for `C#CC(O)CCC` (stereo not given), the “activity change” value is -2.37%.

Turning to `CCCCCCCC/C=C\CCCCCCCC(=O)OCCOC(=O)CCCCCCC/C=C\CCCCCCCC`, the “activity change” value is 3.08%.

Take `CCCC(=O)OCC(COC(=O)CCC)OC(=O)CCC`: the “activity change” value was 7.89%.

On to `CCOC(=O)N1CCC(=C2c3ccc(Cl)cc3CCc3cccnc32)CC1`, for which the Potency result is “inactive”.

In the case of `CCCCCCOc1cc(C)c(O)c(C)c1C`, the Potency was 44.2 µM (active).

Turning to `Brc1ccccn1`, the “activity change” value was -7.09%.

For `CCCCCCCCCCCCCc1ccccc1`, the “activity change” value was -3% [at 35.3 µM, stronger effect = higher value].

As for `COc1ccccc1C=O`, the “activity change” value is 19.8%.

`NC(=O)c1nc(-c2cccc(-c3cc(F)ccc3OCC(F)(F)C(F)(F)F)c2)n[nH]1`: the “activity change” value was 16.8%.

For the compound `CCc1cccc(CC)c1N(COC)C(=O)CS(=O)(=O)O`, the “activity change” value was -7.32%.

`COc1ccc2sc(C(=O)Nc3nnn[nH]3)c(OC(C)C)c2c1`: the “activity change” value is 1.04%.

As to `CCCCCCC(C)Nc1ccc(Nc2ccccc2)cc1` (stereo not given), the “activity change” value is -2.5%.

With `CC(COC(=O)c1ccccc1)OC(=O)c1ccccc1` (stereo not given), the “activity change” value is 0.518%.

The values above are taken from PubChem BioAssay (Tox21).
